# Assay outcomes deposited in PubChem by several laboratories.
# UGM FP inh – M. tuberculosis UGM enzyme inhibitors, primary screen, biochemical, fluorescence polarization, single point. UDP-galactopyranose mutase (Mycobacterium tuberculosis (strain ATCC 25618 / H37Rv)), …. purified UGM, fluorescence polarization probe displacement. inhibition, % at 10 µM. actives 0.06% (n = 320,000); in the data active = inhibition above about 10%, passing the limit was not always enough; inconclusive = no clear call, values can overlap the other calls
# GDH-TPI inh – GDH-TPI coupling enzyme inhibitors, primary screen, artefact control for M. tuberculosis FBA inhibitor project, biochemical, absorbance, full deck; GDH-TPI coupled enzyme counterscreen, NADH absorbance; inhibition, % at 4.8 µM; actives 1.2% (n = 360,000); in the data active = inhibition above about 30%;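 note: 0% = DMSO wells and 100% = wells lacking the enzyme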
# FBA Mtb inh – Mtb FBA enzyme inhibitors, primary screen, biochemical, fluorescence, strain H37Rv | actives 2.3% (n = 360,000) | inhibition, % at 1 µM | purified M. tuberculosis FBA, fluorescence read-out | AID 588726, 2011 | Fructose-bisphosphate aldolase (Mycobacterium tuberculosis (strain ATCC 25618 / H37Rv)), …; in the data active = inhibition above about 27%;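 note: 0% = vehicle and 100% = reference inhibitor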
# Target sequence (P9WQA3 whole entry, looked up): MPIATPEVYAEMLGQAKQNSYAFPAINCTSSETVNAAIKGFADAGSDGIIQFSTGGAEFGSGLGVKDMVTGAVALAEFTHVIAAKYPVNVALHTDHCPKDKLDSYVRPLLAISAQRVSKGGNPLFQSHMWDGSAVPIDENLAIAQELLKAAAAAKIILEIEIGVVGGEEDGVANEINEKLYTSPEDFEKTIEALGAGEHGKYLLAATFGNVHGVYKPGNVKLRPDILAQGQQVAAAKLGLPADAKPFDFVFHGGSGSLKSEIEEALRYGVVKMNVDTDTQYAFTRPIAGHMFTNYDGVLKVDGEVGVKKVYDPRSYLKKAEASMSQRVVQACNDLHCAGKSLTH
# RecA intein inh – Mtb RecA intein splicing inhibitors, primary screen, biochemical, fluorescence, HTS | cell-free RecA intein splicing | actives 0.75% (n = 290,000) | inhibition, % (test concentration not listed) | AID 2221, 2009; in the data active = inhibition above about 30%; inconclusive = no clear call, values can overlap the other calls;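 note: 0% = vehicle wells and 100% = reference inhibitor control wells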
# Mtb betalactam – beta-lactam sensitization of Mtb H37Rv, H37Rv. M. tuberculosis H37Rv growth with meropenem, percent inhibition. inhibition, % at 25 µM. actives 0.27% (n = 330,000);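 note: growth measured after seven days incubation then overnight dye step; 0% = bacteria only wells and 100% = bacteria with antibiotic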
# Rv3671c inh – Rv3671c serine protease inhibitors, primary screen, biochemical, fluorescence polarization, M. tuberculosis H37Rv; actives 0.048% (n = 320,000); inhibition, % at 5.96 µM; P9WHR9; AID 2606, 2010; in the data active = inhibition above about 38%;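 note: extracellular domain of Rv3671c used as enzyme; 0% = enzyme with DMSO and 100% = no enzyme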
# GFP chromophore – counter-screen: blocks GFP chromophore formation, dose response, counter-screen, biochemical, fluorescence, homogeneous. shares compounds with RecA intein inh. cell-free GFP chromophore formation. EC50, µM. actives 83% (n = 2,100). AID 434968, 2010
# Starred values were filed as active, the others as inactive; ? = inconclusive; · = no result shown. Most compounds without a hit are left out; they make up all but 4% or so of the library. Unless noted, the rule behind the calls is not given here.
SMILES,UGM FP inh,GDH-TPI inh,FBA Mtb inh,RecA intein inh,Mtb betalactam,Rv3671c inh,GFP chromophore
CC(=O)c1cn(C)c(=O)n(C)c1=O,2.4,-1.3,-1.9,1.1,-3.0,4.0,·
CS(=O)(=O)N(CC(=O)N/N=C/c1cccc2c1OCCO2)c1ccccc1Br,-1.0,5.1,14.7,1.2,-10.2,1.7,·
O=C(COC(=O)CSc1ccc(F)cc1)NCC1CCCCC1,-0.7,-4.2,5.1,2.0,-10.1,7.8,·
NC(=O)c1c(-c2cccs2)csc1N,-1.5,·,·,66.6*,13.2,12.6,12.9*
COc1ccc(/C=C/C(=O)c2ccncc2)c2ccccc12,-1.0,3.0,-8.2,56.9*,81.8,-11.4,22.6*
C/C(=N\NC(=O)CC#N)c1cc2ccccc2oc1=O,-3.6,5.7,-1.0,86.2*,11.5,-8.3,12.9*
O=C(c1ccc(Cl)cc1)c1c[nH]c(C(=O)C(Cl)(Cl)Cl)c1,1.3,-6.2,-1.2,79.7*,84.5,-3.9,3.93*
O=C(Oc1ccc(-c2cnc3ccccc3n2)cc1)c1ccc(Br)o1,-1.5,15.5,1.7,0.0,77.1,-2.8,·
O=[N+]([O-])c1ccc2nc(Cl)nc(-c3ccccc3)c2c1,-1.6,9.6,-1.8,46.7*,4.9,·,>38
Nc1cc(-c2ccc(Br)cc2)nc2cc(-c3ccccc3)nn12,-0.9,3.8,8.9,-0.5,-7.4,2.5,·
Cc1ccc2c(c1)N(CC(=O)NCCCN1CC(C)CC(C)C1)C(=O)c1cccnc1O2 (stereo not drawn),0.9,-3.0,2.4,0.3,?,5.4,·
CC1=NN(CCC#N)C(=O)/C1=C/c1ccc(N(C)C)cc1,2.5,2.4,-25.7,48.2*,-3.8,-11.4,10.7*
COc1cc(C2(c3ccc(O)c(OC)c3)C(=O)Nc3c(Br)cc(Br)cc32)ccc1O,3.9,-2.2,-1.1,48.9*,7.3,-0.1,12.4*
CCC1CCCCN1S(=O)(=O)c1ccc(NC(=O)c2nc(S(C)(=O)=O)ncc2Cl)cc1 (stereo not drawn),3.4,0.9,4.8,96.6*,-2.4,-97.1,1.26*
Cc1cc(NC(=O)COC(=O)c2c(C)nn(Cc3ccccc3Cl)c2C)no1,8.5,7.6,-3.0,-2.4,-9.4,-2.0,·
CCCC(=O)N(C1CC(C)C(C#N)(C#N)C1(C#N)C#N)N(C)C (stereo not drawn),-0.2,-3.4,-1.6,93.3*,6.5,7.8,4.89*
CC(C)c1nnc(NC(=O)c2nc(S(=O)(=O)Cc3ccccc3F)ncc2Cl)s1,0.6,·,·,83.1*,1.1,-7.9,13.9*
Cc1cc(C2C(C#N)=C(N)Oc3n[nH]c(C)c32)c(C)s1 (stereo not drawn),-0.1,3.8,-1.5,80.8*,0.2,-0.8,36.5*
COc1cc2c(cc1OC)CN(CC(=O)Nc1ccc3c(c1)OC(F)(F)O3)CC2,-0.6,20.7,-1.0,0.4,-13.2,2.2,·
COC(=O)c1c(NC(=O)/C=C/C(=O)O)sc(C)c1-c1ccc(C)c(C)c1,-0.4,20.7,0.2,63.0*,1.4,-17.8,37.5*
Cc1onc(-c2ccccc2Cl)c1C(=O)Nc1nnc(-c2ccc(F)cc2)s1,0.6,18.7,16.5,5.4,0.4,-15.0,·
Clc1ccc(Sc2oc(/C=N/n3cnnc3)cc2Br)cc1,1.0,-8.5,-1.4,62.5*,2.3,-1.2,22.4*
CC(=O)Oc1ccc2c(=O)oc(-c3ccccc3C)nc2c1,-0.8,-1.1,-1.9,33.2*,43.4,0.0,>38
O=C(O)c1cccc(NC2=C(N3CCOCC3)C(=O)c3ccccc3C2=O)c1,1.1,16.9,11.1,17.1,-0.4,-112.6,·
CCOC(=O)c1sc(/N=C/c2c(O)n(-c3cccc(C)c3)c(=O)[nH]c2=O)c(C#N)c1C,-2.3,3.0,-3.0,2.1,16.6,-4.4,·
SMILES,UGM FP inh,GDH-TPI inh,FBA Mtb inh,RecA intein inh,Mtb betalactam,Rv3671c inh,GFP chromophore
CN(C)CCCNC(=O)c1cccc(-c2ccc3nccn3c2)c1,·,-7.5,-1.4,·,·,·,·
O=C1CCCC2=C1C1(O)C(=O)c3ccccc3C1(O)O2 (stereo not drawn),-0.2,-4.8,4.9,88.5*,-6.5,-106.0,10.2*
Cc1ccc(C(=O)N/N=C/c2cn(Cc3ccccc3)c3ccccc23)cn1,1.4,23.8,-2.5,-0.2,-0.1,0.9,·
CC(=O)Nc1ccc(NC(=O)CSc2ncc(C(=O)Nc3ccccc3)c(=O)n2C)cc1,-0.2,16.8,0.5,31.4*,52.5,-11.2,0.115*
Cc1ccc(S(=O)(=O)NCC2CCC(C(=O)NCCCN3CCOCC3)CC2)cc1 (stereo not drawn),-1.8,0.0,0.9,1.0,0.9,2.4,>38
c1ccc(-c2nnc(-c3ccccn3)nc2NC2CCCCC2)cc1,-1.7,17.9,-2.3,37.9*,81.8,3.4,22.6*
CC1=C(C)/C(=N/OC(=O)c2cccc([N+](=O)[O-])c2)C=CC1=O,-0.1,24.9,-9.5,47.4*,93.7,-12.6,>38
Cc1cc(=O)oc2cc(OCC(=O)N/N=C/c3ccccc3[N+](=O)[O-])ccc12,0.1,13.5,5.2,-0.3,4.5,-1.0,·
Cn1cnc([N+](=O)[O-])c1S(=O)(=O)Oc1cccc2ccccc12,·,7.3,1.2,·,·,·,·
CCCc1ccc(-c2cc(C(=O)N/N=C/c3ccc([N+](=O)[O-])o3)c3ccccc3n2)cc1,-1.8,10.6,0.2,-0.2,99.9,-2.8,·
Cc1nc2nc[nH]c2cc1Br,0.2,-14.1,-0.3,-2.4,7.3,-8.9,·
CNc1snc(C)c1C(=O)OC(C)C(=O)NCc1ccccc1 (stereo not drawn),·,1.1,-0.7,·,·,·,·
O=C(Oc1ccc(Br)cc1)C1CC(=O)N(c2ccc(F)cc2)C1 (stereo not drawn),2.2,3.3,2.2,37.0*,7.1,-2.3,35*
Cc1cccc(N(Cc2cc(=O)[nH]c3ccccc23)C(=O)CCl)c1,-1.2,3.9,7.0,41.4*,60.6,-2.3,8.03*
CCOc1ccc(-n2c(=O)cc(N3CCN(c4ccc(F)cc4)CC3)[nH]c2=O)cc1,0.3,2.1,2.0,-0.3,1.4,3.6,·
COc1ccc(-c2cc(=O)n(CCC#N)[nH]2)cc1,1.0,4.0,1.8,96.7*,-4.0,-198.3,2.01*
CCCCCCSc1cc(-c2nc3cnccn3c2NCc2ccccc2)ccc1OC,1.6,16.1,17.7,-48.3,59.4,4.9,·
